Data on one sequence can be found in paper PMC7862700, “An all-to-all approach to the identification of sequence-specific readers for epigenetic DNA modifications on cytosine”.

What all share (test): DAPPL (digital affinity profiling via proximity ligation, sequencing); 10 mM Tris-HCl pH 7.5, 50 mM NaCl, 1 mM DTT, 4% glycerol, room temperature, 30 min; GST-TFs on glutathione beads, 16-mer random dsDNA library, 0.1% formaldehyde crosslink after washing; high values mean tight binding
The target in one experiment is T1, FLI1 (Homo sapiens, UniProt Q01543 1-452).
T1 sequence: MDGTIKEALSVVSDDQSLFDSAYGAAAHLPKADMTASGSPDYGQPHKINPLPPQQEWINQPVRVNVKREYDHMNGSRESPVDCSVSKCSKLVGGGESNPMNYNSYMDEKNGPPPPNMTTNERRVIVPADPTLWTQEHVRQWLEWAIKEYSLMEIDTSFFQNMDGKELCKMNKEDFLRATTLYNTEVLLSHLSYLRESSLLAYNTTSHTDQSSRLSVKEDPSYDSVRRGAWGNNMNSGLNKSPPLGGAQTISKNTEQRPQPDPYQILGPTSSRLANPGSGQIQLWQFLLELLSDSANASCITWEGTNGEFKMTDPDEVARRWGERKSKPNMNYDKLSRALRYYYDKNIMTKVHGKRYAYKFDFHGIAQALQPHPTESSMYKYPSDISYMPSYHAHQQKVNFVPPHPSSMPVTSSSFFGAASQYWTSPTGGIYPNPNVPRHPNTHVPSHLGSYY
The settings on record: protein: recombinant; tags: N-terminal GST; dsDNA, one strand shown. In short, it runs like this:
(§1)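 Yeast served to express human transcription factors as GST fusions, which were then captured on glutathione beads and labelled with DNA barcodes. Pooled with a tag-only sample, they were incubated with 200 nmole of a 16-mer random double-stranded DNA library for 30 min at room temperature in Tris/NaCl/DTT/glycerol buffer, washed, crosslinked with 0.1% formaldehyde, ligated by proximity, amplified by PCR and sequenced. Dividing each hexamer's read frequency for a factor by its frequency for the tag-only sample gives the binding signal.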

The next experiment has as its target T2, ELK1 (Homo sapiens, UniProt P19419 1-428).
T2 sequence: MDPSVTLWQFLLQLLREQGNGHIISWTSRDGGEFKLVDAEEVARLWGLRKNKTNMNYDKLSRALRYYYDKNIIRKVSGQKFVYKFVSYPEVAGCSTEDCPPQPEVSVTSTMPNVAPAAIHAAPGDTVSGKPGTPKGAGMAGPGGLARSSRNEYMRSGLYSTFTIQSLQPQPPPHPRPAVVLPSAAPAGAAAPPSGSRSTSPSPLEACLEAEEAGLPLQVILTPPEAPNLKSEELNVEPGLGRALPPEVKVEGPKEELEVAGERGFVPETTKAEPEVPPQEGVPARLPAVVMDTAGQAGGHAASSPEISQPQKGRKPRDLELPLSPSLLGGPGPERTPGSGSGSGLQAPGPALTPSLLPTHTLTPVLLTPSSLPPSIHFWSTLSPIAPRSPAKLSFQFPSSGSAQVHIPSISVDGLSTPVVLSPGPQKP
The settings on record: protein: recombinant; tags: N-terminal GST; dsDNA, one strand shown. In short, it runs like this:
as §1

Another experiment concerns the target T3, GABPA (Homo sapiens, UniProt Q06546 1-454).
T3 sequence: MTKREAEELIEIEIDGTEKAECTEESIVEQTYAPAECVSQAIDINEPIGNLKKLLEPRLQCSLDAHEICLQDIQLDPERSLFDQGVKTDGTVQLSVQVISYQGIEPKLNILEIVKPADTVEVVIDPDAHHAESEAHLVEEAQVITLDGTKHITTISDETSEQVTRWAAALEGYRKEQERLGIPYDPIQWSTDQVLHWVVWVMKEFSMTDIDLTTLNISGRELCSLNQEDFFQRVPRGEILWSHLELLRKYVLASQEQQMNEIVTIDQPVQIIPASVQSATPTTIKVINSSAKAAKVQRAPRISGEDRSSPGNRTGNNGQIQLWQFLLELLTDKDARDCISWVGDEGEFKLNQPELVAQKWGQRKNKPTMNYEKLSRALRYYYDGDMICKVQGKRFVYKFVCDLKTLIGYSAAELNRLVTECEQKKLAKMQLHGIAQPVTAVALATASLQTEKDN
The settings on record: protein: recombinant; tags: N-terminal GST; dsDNA, one strand shown. In short, it runs like this: as §1

A further experiment addresses T4, ERG (Homo sapiens, UniProt P11308 1-479).
T4 sequence: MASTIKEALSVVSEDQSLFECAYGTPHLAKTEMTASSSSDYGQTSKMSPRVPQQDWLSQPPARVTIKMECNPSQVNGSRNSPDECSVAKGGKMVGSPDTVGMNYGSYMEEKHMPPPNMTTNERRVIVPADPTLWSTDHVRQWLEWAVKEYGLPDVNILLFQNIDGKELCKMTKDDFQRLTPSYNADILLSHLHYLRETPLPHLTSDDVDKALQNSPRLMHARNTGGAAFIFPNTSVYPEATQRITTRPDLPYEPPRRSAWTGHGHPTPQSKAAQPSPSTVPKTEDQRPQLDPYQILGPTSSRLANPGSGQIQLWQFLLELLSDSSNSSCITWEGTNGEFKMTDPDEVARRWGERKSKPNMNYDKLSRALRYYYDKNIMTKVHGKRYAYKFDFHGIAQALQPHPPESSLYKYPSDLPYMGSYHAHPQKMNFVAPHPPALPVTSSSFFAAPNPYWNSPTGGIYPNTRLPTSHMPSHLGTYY
The settings on record: protein: recombinant; tags: N-terminal GST; dsDNA, one strand shown. In short, it runs like this: as §1

In a further experiment the target is ELF1 (Homo sapiens, UniProt P32519 1-619). The settings on record: protein: recombinant; tags: N-terminal GST; dsDNA, one strand shown. In short, it runs like this: as §1
Sequence of ELF1 (P32519 whole entry): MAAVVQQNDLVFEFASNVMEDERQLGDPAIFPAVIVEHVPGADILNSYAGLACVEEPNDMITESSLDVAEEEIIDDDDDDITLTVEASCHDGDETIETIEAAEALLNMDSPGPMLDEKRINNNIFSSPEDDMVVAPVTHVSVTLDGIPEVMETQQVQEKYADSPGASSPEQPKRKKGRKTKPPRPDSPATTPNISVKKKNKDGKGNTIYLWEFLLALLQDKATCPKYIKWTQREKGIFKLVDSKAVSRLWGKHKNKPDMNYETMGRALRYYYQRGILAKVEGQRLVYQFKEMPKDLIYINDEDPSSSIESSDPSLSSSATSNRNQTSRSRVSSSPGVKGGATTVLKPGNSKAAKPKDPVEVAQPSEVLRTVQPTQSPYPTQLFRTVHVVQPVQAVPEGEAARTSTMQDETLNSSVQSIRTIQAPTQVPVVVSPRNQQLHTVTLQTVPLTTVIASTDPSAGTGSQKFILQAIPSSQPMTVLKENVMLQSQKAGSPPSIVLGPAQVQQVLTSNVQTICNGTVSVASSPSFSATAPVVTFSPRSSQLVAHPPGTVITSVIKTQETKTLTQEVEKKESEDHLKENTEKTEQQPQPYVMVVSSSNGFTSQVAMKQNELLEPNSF
The target in a further experiment is T5, EHF (Homo sapiens, UniProt Q9NZC4 1-300).
T5 sequence: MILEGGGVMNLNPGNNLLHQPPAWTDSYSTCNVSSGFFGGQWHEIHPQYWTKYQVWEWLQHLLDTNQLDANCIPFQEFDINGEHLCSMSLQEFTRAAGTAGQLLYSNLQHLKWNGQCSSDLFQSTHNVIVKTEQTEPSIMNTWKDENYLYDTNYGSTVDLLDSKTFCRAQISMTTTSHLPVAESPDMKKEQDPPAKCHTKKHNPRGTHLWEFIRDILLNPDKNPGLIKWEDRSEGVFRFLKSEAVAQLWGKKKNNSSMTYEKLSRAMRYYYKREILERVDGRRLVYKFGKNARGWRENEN
The settings on record: protein: recombinant; tags: N-terminal GST; dsDNA, one strand shown. In short, it runs like this:
as §1

Another experiment addresses SPI1 (Homo sapiens, UniProt P17947 1-270). The settings on record: protein: recombinant; tags: N-terminal GST; dsDNA, one strand shown. In short, it runs like this: as §1
The next experiment has as its target SPIB (Homo sapiens, UniProt Q01892 1-262). The settings on record: protein: recombinant; tags: N-terminal GST; dsDNA, one strand shown. In short, it runs like this:
as §1

For another experiment, the target named is T6, ELK3 (Homo sapiens, UniProt P41970 1-407).
T6 sequence: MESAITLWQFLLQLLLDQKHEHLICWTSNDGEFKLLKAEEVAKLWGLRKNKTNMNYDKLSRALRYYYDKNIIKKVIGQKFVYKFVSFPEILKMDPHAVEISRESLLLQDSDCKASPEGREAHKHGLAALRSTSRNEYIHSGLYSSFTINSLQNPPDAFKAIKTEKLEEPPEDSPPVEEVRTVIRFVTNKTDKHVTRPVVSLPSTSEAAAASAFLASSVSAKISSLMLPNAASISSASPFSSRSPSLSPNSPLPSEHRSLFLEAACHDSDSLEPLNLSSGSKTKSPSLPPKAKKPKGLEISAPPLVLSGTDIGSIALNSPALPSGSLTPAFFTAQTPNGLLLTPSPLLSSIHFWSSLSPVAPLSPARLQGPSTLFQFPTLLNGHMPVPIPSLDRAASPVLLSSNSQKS
The settings on record: protein: recombinant; tags: N-terminal GST; dsDNA, one strand shown. In short, it runs like this:
as §1

The next experiment addresses T7, FEV (Homo sapiens, UniProt Q99581 1-238).
T7 sequence: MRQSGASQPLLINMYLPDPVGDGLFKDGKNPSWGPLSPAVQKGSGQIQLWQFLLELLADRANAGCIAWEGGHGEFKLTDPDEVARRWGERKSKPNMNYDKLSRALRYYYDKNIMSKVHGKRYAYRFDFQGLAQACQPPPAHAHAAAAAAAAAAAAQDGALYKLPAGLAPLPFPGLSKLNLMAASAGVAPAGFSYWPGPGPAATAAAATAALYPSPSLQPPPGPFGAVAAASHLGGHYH
The settings on record: protein: recombinant; tags: N-terminal GST; dsDNA, one strand shown. In short, it runs like this:
as §1

In the next experiment the target is ETV5 (Homo sapiens, UniProt P41161 1-510). The settings on record: protein: recombinant; tags: N-terminal GST; dsDNA, one strand shown. In short, it runs like this:
as §1

A further experiment addresses HSF1 (Homo sapiens, UniProt Q00613 1-529). The settings on record: protein: recombinant; tags: N-terminal GST; chain copies: 3; dsDNA, one strand shown. In short, it runs like this: as §1
The target of the next experiment is T8, SPIC (Homo sapiens, UniProt Q8N5J4 1-248).
T8 sequence: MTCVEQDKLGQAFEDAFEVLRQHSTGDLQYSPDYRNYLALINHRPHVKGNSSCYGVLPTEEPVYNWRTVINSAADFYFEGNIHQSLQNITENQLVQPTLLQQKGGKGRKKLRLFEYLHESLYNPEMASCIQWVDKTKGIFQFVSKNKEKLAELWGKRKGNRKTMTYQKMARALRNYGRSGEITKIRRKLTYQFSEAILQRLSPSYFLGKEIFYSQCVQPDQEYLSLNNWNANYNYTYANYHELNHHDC
The settings on record: protein: recombinant; tags: N-terminal GST; dsDNA, one strand shown. In short, it runs like this:
as §1

A further experiment has as its target ELF4 (Homo sapiens, UniProt Q99607 1-663). The settings on record: protein: recombinant; tags: N-terminal GST; dsDNA, one strand shown. In short, it runs like this: as §1
The next experiment addresses T9, ELK4 (Homo sapiens, UniProt P28324-2 1-405).
T9 sequence: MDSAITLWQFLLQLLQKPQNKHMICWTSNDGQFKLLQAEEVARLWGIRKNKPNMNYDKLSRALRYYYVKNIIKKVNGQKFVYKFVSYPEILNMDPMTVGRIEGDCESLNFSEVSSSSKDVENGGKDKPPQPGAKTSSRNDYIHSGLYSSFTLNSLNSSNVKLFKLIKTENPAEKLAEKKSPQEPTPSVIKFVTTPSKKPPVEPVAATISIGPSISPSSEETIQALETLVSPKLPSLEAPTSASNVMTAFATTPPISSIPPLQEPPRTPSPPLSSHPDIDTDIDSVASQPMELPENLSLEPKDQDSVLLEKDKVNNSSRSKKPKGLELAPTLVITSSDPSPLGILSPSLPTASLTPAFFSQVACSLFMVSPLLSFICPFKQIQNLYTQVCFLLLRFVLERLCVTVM
The settings on record: protein: recombinant; tags: N-terminal GST; dsDNA, one strand shown. In short, it runs like this:
as §1

In the next experiment the target is T10, ETV2 (Homo sapiens, UniProt O00321 1-342).
T10 sequence: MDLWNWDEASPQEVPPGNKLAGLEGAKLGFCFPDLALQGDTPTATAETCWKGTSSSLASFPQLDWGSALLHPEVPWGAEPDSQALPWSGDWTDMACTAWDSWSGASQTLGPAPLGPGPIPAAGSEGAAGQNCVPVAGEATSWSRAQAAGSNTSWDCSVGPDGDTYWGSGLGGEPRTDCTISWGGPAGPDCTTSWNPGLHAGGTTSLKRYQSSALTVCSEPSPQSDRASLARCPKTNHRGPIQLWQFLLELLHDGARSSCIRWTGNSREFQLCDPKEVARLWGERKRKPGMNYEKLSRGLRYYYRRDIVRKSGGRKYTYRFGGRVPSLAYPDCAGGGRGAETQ
The settings on record: protein: recombinant; tags: N-terminal GST; dsDNA, one strand shown. In short, it runs like this: as §1

Another experiment has as its target T11, ELF3 (Homo sapiens, UniProt P78545 1-371).
T11 sequence: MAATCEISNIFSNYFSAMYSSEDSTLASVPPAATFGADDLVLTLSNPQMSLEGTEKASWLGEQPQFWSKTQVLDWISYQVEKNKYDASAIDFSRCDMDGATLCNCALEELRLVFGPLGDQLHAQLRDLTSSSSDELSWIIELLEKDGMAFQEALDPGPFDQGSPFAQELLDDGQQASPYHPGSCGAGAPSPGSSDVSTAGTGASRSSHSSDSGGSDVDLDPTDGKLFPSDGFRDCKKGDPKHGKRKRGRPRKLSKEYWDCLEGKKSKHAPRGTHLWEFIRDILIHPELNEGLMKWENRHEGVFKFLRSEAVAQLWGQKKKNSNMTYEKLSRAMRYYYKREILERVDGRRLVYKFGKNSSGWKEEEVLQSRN
The settings on record: protein: recombinant; tags: N-terminal GST; dsDNA, one strand shown. In short, it runs like this: as §1

The next experiment deals with CRX (Homo sapiens, UniProt O43186 1-299). The settings on record: protein: recombinant; tags: N-terminal GST; dsDNA, one strand shown. In short, it runs like this: as §1
Sequence of CRX (O43186 whole entry): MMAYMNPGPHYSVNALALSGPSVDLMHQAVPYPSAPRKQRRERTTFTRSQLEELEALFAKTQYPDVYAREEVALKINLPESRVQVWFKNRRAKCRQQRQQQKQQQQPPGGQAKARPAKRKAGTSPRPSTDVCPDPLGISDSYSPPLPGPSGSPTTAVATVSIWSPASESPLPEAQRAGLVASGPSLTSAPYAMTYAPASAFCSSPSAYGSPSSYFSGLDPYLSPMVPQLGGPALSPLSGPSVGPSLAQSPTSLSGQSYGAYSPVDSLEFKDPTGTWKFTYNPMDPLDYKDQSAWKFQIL
Another experiment concerns the target ETV1 (Homo sapiens, UniProt P50549 1-477). The settings on record: protein: recombinant; tags: N-terminal GST; dsDNA, one strand shown. In short, it runs like this:
as §1

Sequence of HSF1 (Q00613 whole entry): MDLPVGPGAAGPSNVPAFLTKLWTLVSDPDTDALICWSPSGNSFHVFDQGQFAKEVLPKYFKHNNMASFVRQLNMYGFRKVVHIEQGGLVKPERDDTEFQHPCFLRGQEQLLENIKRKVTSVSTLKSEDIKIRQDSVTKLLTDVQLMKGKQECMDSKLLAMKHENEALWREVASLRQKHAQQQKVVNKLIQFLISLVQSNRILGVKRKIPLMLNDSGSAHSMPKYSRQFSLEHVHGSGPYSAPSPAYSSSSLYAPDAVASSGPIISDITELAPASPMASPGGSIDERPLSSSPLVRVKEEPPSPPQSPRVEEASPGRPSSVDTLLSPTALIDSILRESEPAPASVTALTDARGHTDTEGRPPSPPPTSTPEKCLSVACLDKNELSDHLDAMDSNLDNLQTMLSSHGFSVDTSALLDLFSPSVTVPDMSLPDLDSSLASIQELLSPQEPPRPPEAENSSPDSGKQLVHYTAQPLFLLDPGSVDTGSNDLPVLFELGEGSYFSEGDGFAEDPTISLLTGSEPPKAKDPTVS
Sequence of ETV5 (P41161 whole entry): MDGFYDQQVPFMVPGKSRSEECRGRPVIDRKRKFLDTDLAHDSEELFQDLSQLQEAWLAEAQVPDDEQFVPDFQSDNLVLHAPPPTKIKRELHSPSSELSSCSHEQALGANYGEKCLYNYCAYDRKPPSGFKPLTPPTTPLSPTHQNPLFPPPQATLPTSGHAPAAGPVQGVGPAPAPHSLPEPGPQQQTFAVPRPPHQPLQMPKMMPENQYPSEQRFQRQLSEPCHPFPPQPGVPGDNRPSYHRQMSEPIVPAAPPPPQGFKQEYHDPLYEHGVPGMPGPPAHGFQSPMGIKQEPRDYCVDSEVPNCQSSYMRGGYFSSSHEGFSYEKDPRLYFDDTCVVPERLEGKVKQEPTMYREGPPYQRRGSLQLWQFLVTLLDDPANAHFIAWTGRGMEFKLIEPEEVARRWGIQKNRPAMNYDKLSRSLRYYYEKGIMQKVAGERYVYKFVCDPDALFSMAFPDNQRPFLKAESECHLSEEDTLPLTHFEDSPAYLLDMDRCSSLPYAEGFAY
Sequence of ELF4 (Q99607 whole entry): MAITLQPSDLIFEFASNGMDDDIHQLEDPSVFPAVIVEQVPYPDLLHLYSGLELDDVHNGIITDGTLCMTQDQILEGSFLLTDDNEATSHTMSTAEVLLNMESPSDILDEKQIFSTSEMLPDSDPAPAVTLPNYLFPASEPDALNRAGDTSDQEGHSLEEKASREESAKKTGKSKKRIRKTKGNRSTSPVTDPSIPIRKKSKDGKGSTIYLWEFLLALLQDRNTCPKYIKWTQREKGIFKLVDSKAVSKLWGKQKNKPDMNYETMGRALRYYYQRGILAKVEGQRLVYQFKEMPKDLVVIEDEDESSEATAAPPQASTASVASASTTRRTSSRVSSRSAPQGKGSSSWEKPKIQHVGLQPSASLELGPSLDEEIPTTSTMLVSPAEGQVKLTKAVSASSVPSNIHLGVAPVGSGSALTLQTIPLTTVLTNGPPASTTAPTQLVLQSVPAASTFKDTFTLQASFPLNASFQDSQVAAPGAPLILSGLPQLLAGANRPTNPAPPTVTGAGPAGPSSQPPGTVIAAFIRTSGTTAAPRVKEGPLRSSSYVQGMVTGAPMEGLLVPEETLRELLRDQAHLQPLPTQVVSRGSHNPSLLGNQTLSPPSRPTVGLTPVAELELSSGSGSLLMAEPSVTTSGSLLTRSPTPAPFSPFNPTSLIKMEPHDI
Sequence of ETV1 (P50549 whole entry): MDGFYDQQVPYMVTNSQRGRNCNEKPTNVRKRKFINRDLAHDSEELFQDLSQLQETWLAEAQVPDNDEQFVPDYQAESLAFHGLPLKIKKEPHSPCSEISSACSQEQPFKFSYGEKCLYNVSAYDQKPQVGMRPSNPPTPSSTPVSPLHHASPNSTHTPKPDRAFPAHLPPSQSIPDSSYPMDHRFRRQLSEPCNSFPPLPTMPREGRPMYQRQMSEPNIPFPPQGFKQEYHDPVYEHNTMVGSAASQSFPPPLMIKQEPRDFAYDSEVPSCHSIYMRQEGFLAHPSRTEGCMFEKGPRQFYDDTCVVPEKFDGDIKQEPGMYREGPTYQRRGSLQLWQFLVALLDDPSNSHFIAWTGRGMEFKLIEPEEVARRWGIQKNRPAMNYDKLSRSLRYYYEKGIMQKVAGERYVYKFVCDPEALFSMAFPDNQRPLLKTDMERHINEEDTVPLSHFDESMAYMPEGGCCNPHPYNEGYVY
Sequence of SPIB (Q01892 whole entry): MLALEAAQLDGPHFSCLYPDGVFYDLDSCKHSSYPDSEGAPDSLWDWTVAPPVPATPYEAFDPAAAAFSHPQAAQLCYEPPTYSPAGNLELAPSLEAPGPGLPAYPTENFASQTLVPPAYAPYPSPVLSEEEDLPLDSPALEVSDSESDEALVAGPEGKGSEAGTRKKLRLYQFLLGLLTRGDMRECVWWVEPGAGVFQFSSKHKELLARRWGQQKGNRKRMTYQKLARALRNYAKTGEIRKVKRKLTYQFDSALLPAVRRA

Take CCTATT: the binding signal was 1.47 fold enrichment (6-mer frequency, TF over GST control) in the experiment with FLI1; 1.55 fold enrichment (6-mer frequency, TF over GST control) in the experiment with ELK1; 1.49 fold enrichment (6-mer frequency, TF over GST control) with GABPA; 1.53 fold enrichment (6-mer frequency, TF over GST control) in the experiment with ERG; 1.56 fold enrichment (6-mer frequency, TF over GST control) with ELF1; 1.64 fold enrichment (6-mer frequency, TF over GST control) in the experiment with EHF. The binding signal in the experiment with SPI1 is 1.55 fold enrichment (6-mer frequency, TF over GST control); in the experiment with SPIB, 1.44 fold enrichment (6-mer frequency, TF over GST control); in the experiment with ELK3, 1.4 fold enrichment (6-mer frequency, TF over GST control); with FEV it was 1.39 fold enrichment (6-mer frequency, TF over GST control); with ETV5, 1.51 fold enrichment (6-mer frequency, TF over GST control); with HSF1, 1.43 fold enrichment (6-mer frequency, TF over GST control). For the same sequence, the binding signal with SPIC was 1.46 fold enrichment (6-mer frequency, TF over GST control); with ELF4, 1.44 fold enrichment (6-mer frequency, TF over GST control); with ELK4, 1.37 fold enrichment (6-mer frequency, TF over GST control); with ETV2, 1.46 fold enrichment (6-mer frequency, TF over GST control); with ELF3, 1.54 fold enrichment (6-mer frequency, TF over GST control); in the experiment with CRX it was 1.67 fold enrichment (6-mer frequency, TF over GST control). The binding signal with ETV1 was 1.55 fold enrichment (6-mer frequency, TF over GST control).
